Bioassay records deposited in PubChem by Johns Hopkins Ion Channel Center.
KCNQ2 inh: inhibitors of rat KCNQ2 potassium channel; O88943; CHO-K1 KCNQ2, FluxOR thallium flux, 20 min; hits give low values; B-score at 10 µM; 1.1% of 310,000 active; AID 2156;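 active means fluorescence ratio B-score at most minus 3 library SDs, with starting brightness B-score within 2 library SDs, cut at about -5.5 in these data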
Target sequence (O88943 whole entry, looked up): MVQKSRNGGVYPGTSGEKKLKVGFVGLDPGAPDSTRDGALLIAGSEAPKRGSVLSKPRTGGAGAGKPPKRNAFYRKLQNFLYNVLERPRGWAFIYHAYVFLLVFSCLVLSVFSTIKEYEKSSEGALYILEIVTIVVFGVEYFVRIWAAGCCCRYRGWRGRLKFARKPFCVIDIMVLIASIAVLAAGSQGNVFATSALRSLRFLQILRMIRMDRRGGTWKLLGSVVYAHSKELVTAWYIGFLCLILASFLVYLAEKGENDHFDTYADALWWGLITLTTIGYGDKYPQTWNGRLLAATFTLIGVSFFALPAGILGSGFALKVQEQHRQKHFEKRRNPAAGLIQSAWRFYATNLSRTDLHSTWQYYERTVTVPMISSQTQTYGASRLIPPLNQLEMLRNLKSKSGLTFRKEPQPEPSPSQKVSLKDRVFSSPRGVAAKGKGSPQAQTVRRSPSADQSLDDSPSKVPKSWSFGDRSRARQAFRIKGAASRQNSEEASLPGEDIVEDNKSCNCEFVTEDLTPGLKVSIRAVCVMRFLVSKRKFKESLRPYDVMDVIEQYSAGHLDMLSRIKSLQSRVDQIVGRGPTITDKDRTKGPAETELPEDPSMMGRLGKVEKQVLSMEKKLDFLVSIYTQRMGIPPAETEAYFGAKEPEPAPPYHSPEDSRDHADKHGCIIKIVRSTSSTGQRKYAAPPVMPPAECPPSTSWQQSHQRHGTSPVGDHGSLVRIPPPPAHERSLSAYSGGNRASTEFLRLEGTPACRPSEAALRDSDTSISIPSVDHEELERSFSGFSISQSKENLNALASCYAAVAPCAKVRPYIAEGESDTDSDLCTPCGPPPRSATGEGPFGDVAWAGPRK
KCNQ2 pot: KCNQ2 (rat) channel potentiation | CHO-K1 KCNQ2, FluxOR thallium flux fluorescence; hits give high values | AID 2239 | B-score at 10 µM | O88943 | 0.54% of 310,000 active;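 active means fluorescence ratio B-score at least 3 SD of library B-scores, with initial fluorescence B-score within 3 of them, cut at about 5.3 in these data; same plate scores as AID 2156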;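 further: B-score of peak minus minimum over baseline fluorescence ratio after K+ and Tl+ stimulus; positive B-score means potentiation of KCNQ2 with more thallium influx and brighter signal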
Of the large screens only hits and unclear results are named; the others gave an inactive call. This is a sample that favours compounds with a hit; in the whole collection about 1.6% have one here.

CN(C(=O)COC(=O)CCc1c[nH]c2ccccc12)C(c1ccccc1)c1ccccc1	KCNQ2 inh -5.93
CCCNC(=O)c1ccccc1SCc1c(C)noc1C	none
CCCCn1c(SCc2nc3ccccc3s2)nc2ccccc2c1=O	KCNQ2 inh -7.85
CC(C)c1c(C(=O)N/N=C/C=C/c2ccccc2)nnn1-c1nonc1N	none
COc1ccc(N(C)S(=O)(=O)c2cccc(C(=O)Nc3cc(OC)ccc3OC)c2)cc1	none (no result: KCNQ2 pot)
O=C(NCc1ccc(F)cc1)c1ccc(CS(=O)Cc2ccccc2Cl)o1 (configuration not stated)	none
O=C(CCC(=O)c1cccs1)NCc1cccc(C(F)(F)F)c1	KCNQ2 inh -6.4
CC1CCc2sc(C(=O)NNC(=S)NCC3CCCO3)cc2C1 (configuration not stated)	none
O=C(O)CSCC(=O)NCc1cccc(C(F)(F)F)c1	none
CCCCCN(C(=O)CCC(=O)OCC(=O)c1c(C)cc(C)cc1C)c1c(N)n(CCCC)c(=O)[nH]c1=O	none
CC1=CC(C)(C)n2c(O)c(N=N)c3c(C)c(C)cc1c32	KCNQ2 inh -6.57
Cc1ccc(NS(=O)(=O)c2ccc(NC(=O)c3ccccc3C(=O)O)cc2)cc1C	none (no result: KCNQ2 pot)
COc1ccc(C)cc1NC(=O)CCCNC(=O)Cn1cnc2sc(C)c(C)c2c1=O	none (no result: KCNQ2 pot)
CC(Cc1ccccc1)NC(=O)CCCN1C(=O)c2ccccc2C1=O (configuration not stated)	none
O=C(COC(=O)c1cccc(Br)c1)NCCc1ccccc1	KCNQ2 inh -5.66
COc1ccccc1CNC(=O)C(NC(=O)c1ccccc1C)C(C)C (configuration not stated)	none (no result: KCNQ2 pot)
COc1cc(CC(=O)Nc2ccc3c(c2)CCC3)cc(OC)c1OC	none
O=C(c1cc(-c2cccc(Br)c2)nc2ccccc12)N1CCCC1	none (no result: KCNQ2 pot)
COc1ccccc1CNS(=O)(=O)c1c(C(=O)N2CCCCC2)c(C)n(C)c1C	none
Cn1c(=O)c([N+](=O)[O-])c(Cl)c2ccccc21	KCNQ2 inh -6.15
O=C(CN1C(=O)NC2(CCCCC2)C1=O)N1CCN(S(=O)(=O)c2cccc(F)c2)CC1	none
COc1ccc(-c2cc(C(=O)N3CCN(c4ccccc4F)CC3)c3ccccc3n2)c(OC)c1	KCNQ2 inh -8
O=C1CC(c2ccccc2)=Nc2ccccc2N1Cc1ccccc1	KCNQ2 inh -6.15
O=C(O)c1ccc(Nc2cc(Cl)c3nonc3c2[N+](=O)[O-])cc1	none
Cn1cc(C(c2ccccc2OCC(=O)O)c2cn(C)c3ccccc23)c2ccccc21	none (no result: KCNQ2 pot)
O=C(CSCc1ccc(Br)cc1)NCCc1ccccc1	KCNQ2 inh -5.54
C/C(=N\NC(=O)c1ccc(Cl)c(Cl)c1)c1ccccn1	none (no result: KCNQ2 pot)
O=C1NC(=Nc2ccccc2Cl)S/C1=C\c1ccc(C(=O)O)cc1	none (no result: KCNQ2 pot)
COc1cc(OC)cc(C(=O)Nc2nc(CC(=O)NCc3ccccc3OC)cs2)c1	KCNQ2 inh -6.6
COc1ccc(-n2c(SCC(=O)Nc3ccc(C(=O)O)cc3)nnc2-c2ccccc2)cc1OC	none (no result: KCNQ2 pot)
COc1ccc(C(CNC(=O)COc2ccc(Cl)c(C)c2)N2CCCCC2)cc1 (configuration not stated)	KCNQ2 inh -5.92
CC(=O)N1CCOc2ccc(S(=O)(=O)NCCc3ccc(C)cc3)cc21	none (no result: KCNQ2 pot)
Oc1ccc(-c2nc3ccccn3c2NCc2ccco2)cc1	KCNQ2 inh -5.8
Cc1cccn2c(=O)nc(SCC(=O)c3ccccc3)nc12	none (no result: KCNQ2 pot)
COc1cc(/C=C(/NC(=O)c2ccccc2)C(=O)Nc2ccccc2)c([N+](=O)[O-])cc1OC	KCNQ2 inh -6.64
O=C(O)c1cc(-c2cccnc2)nc2ccc(Br)cc12	none
COc1ccc(C=O)cc1COc1ccccc1F	none (no result: KCNQ2 pot)
CCCC(=O)OC(C(=O)Nc1cc(C(F)(F)F)ccc1Cl)c1ccccc1 (configuration not stated)	KCNQ2 inh -5.6
CN(C)S(=O)(=O)c1cccc(NC(=O)c2ccc(S(=O)(=O)N3CCCC3)cc2)c1	none
CC1=CC(C)(C)n2c(O)c(N=NC(N)=S)c3c(C)ccc1c32	none
COC(=O)c1cc(S(=O)(=O)NC2CCC(C)CC2)cn1C (configuration not stated)	none (no result: KCNQ2 pot)
N#CCc1ccc(Oc2ncccn2)cc1	none (no result: KCNQ2 pot)
CCOc1cc2[nH]c(=S)n(CCCC(=O)NCc3ccccn3)c(=O)c2cc1OCC	none
O=C(CCCn1cc([N+](=O)[O-])cn1)Nc1ccc2c(c1)OCO2	none (no result: KCNQ2 pot)
COc1ccc(NC(=O)c2cn(-c3ccccc3)nc2-c2ccncc2)cc1	none (no result: KCNQ2 pot)
Cc1ccc(OCC(=O)N2N=C(c3ccc(Cl)cc3)CC2c2ccco2)c([N+](=O)[O-])n1 (configuration not stated)	KCNQ2 inh -8.3
S=C(Cc1ccccc1)NCCc1ccccc1	none (no result: KCNQ2 pot)
CCNS(=O)(=O)c1ccc(CCC(=O)N2CCCC2)cc1	none (no result: KCNQ2 pot)
Oc1ccccc1CN(Cc1ccco1)CC(O)COCc1ccc(Cl)cc1 (configuration not stated)	KCNQ2 inh -6.1
Cc1nc2cc(C(=O)N3c4ccccc4CC3C)ccc2s1 (configuration not stated)	none
